The list shows a part of the results. Inconclusive results are not listed. Calls of active or inactive are those of the source. Calls follow the shape of the dose curve; as a rule, active = well fitted curve in the direction sought with a large enough effect; inconclusive = small, poorly fitted or top-dose-only effect, or another doubt; inactive = no such curve, though single readings can be large or run the other way.

The nature of this assay: qHTS for Inhibitors of Glutaminase (GLS): Hit Confirmation using Cytotoxicity. The settings on record: HEK-293 viability, CellTiter-Glo luminescence, 24 h; series mostly up to 46.1 µM. The text has this:
Glutaminase (GLS) catalyzes the hydrolysis of glutamine into glutamate and ammonia. It plays a critical role in glutaminolysis, which is an important energy source for proliferating cells. It was shown that c-Myc, an oncogenic transcription factor known to regulate microRNAs and to stimulate cell proliferation, increases glutamine metabolism by stimulating the expression of GLS via direct suppression of miR23a and miR23b. […] GLS is also thought to play a pathogenic role on HAD using a human HIV-1 infected macrophage system. […] GLS inhibition limits glutamate release and provides neuroprotection against HIV-1 infected macrophages. […] The overall goal of this project is to identify small molecule inhibitors of GLS through quantitative high throughput screening (qHTS) of the MLSMR. A validated potent and selective inhibitor can be used as a tool molecule to further study the pharmacology of its target as well as explore its potential therapeutic application in cancer and inflammatory neurological disorders, such as HIV1-associated dementia (HAD) and multiple sclerosis. This is a hit confirmation assay using a cytotoxic read-out to exclude cytotoxic compounds. Toxic compounds will be labeled as active and excluded in future experiment. NIH Chemical Genomics Center [NCGC] NIH Molecular Libraries Probe Centers Network [MLPCN] MLPCN Grant: DA032470 Assay Submitter (PI): Barbara S. Slusher, Johns Hopkins University
HEK-293 cells are grown in a flask up to 80% confluence. Cells will be trypsinized, washed, and resuspended in MEM Eagle + 10% FBS + 1% pen-strep media at the concentration of 120 cells/microl. Five microl/well of cell solution will be dispensed into a 1536-well assay plates (Greiner, solid white medium-binding plates) with Auror Discovery BioRAPTR Flying Reagent Dispenser (FRD; Beckton-Dickenson). Cells will be pre-incubated at 37 °C, 5% CO2 for 4hrs. Compound and control solutions (23nl) will then be transferred to the assay plate using the Kalypsys 1536 pin-tool. […] Luminescence signal will be read with PerkinElmer ViewLux plate reader after 30 min room temperature incubation.
With `CCN1C(=O)c2cccc3c(S(=O)(=O)Nc4ccccc4O)ccc1c23`, the outcome was inactive.
For `O=C(O)c1cccc(S(=O)(=O)Nc2ccc(O)cc2Sc2nc3ccccc3s2)c1`, the call was inactive.
For `COc1cc(OC)c(S(=O)(=O)Nc2ccccc2C(=O)O)cc1S(=O)(=O)Nc1ccccc1C(=O)O`, the outcome was inactive.
